Laboratory results published in PubChem BioAssay (EPA / NIEHS).
Activity calls are given as the source filed them. Rule for the calls: active = hit-call score of the fitted dose curve at least 0.9, where 1 is the maximum; inactive = score below 0.9.

Read-out: Interleukin-8 (IL8), CXCL8 (gene 3576)
Assay: BSK_MyoF_IL8: BioMAP Diversity Plus: MyoF Assay for Interleukin-8 (IL8) Biomarker Activity (AID 2284261)
Conditions: primary human lung fibroblasts
Method: BSK_MyoF is a cell-based, multiplexed-readout assay that uses lung fibroblasts, […], with measurements taken at 24 hours after chemical dosing in a microplate: 96-well plate.BSK_MyoF_IL8 is an assay component measured in the BSK_MyoF assay. It measures IL-8 antibody related to regulation of gene expression using ELISA technology.Data from the assay component BSK_MyoF_IL8 was analyzed at the endpoint, BSK_MyoF_IL8, in the positive analysis fitting direction relative to DMSO as the negative control and baseline of activity. Using a type of binding reporter, gain or loss-of-signal activity can be used to understand protein changes. To generalize the intended target to other relatable targets, this assay endpoint is annotated to the 'cytokine' intended target family, where the subfamily is 'interleukins'.
The levels of cell surface (or secreted, indicated by the prefix "s") biomarker endpoints were measured by ELISA. Overt cytotoxicity to cells in confluent adherent cultures (all systems other than the BT system) was assessed by measuring total protein levels using sulforhodamine B (SRB) staining in parallel cultures at the time of biomarker measurements, indicated as SRB endpoints. For proliferation assays for adherent cell types, individual cell types are cultured at sub-confluence and relative cell numbers quantified by SRB staining at time points optimized for each system (48 h: 3C and CASM3C systems; 72 h: BT and HDF3CGF systems; 96 h: SAg system). SRB was performed by staining cells with 0.1% SRB after fixation with 10% TCA and reading wells at 560 nm.Viability and proliferation of PBMC (T cells) was quantified by Alamar Blue reduction for the SAg and BT systems. For PBMC viability (referred to as PBMC Cytotoxicity within the assay endpoint names), cells were plated (75,000/well in a 96-well plate) and then chemical samples added for 1 h before addition of activators, SEB and TSST-1 (20 ng/mL final concentration each). Cells were incubated for 90 h. Then, Alamar Blue (20 uL/well) (Invitrogen, Cat DAL1100) was added for 6 h, and the plates were read with a fluorescence microplate reader at 546/580 nm (excitation/emission). For PBMC proliferation, cells were plated and activated as above but incubated for only 16 h prior to addition of Alamar Blue. Plates were read after 6 h.

Row | Structure (SMILES) | outcome | AC50
1 | CCCCOC(=O)CCCCCCCC(=O)OCCCC | inactive | 
2 | C=C(C)C(=O)OCCOCCOCCOCCOC(=O)C(=C)C | inactive | 
3 | CC(C)(N=C=O)c1cccc(C(C)(C)N=C=O)c1 | inactive | 
4 | O=C1OC[C@H](Cc2cccc(O)c2)[C@H]1Cc1cccc(O)c1 | inactive | 
5 | CC(C=O)Cc1ccc(C(C)(C)C)cc1 (stereo not drawn) | inactive | 
6 | CCN(CC)C(=O)N(CC)CC | inactive | 
7 | c1ccc2cc(Nc3ccc(Nc4ccc5ccccc5c4)cc3)ccc2c1 | inactive | 
8 | O=C1c2ccccc2C(=O)c2c(O)ccc(O)c21 | inactive | 
9 | CC=Cc1ccc(OCC)c(O)c1 | inactive | 
10 | CN(C)C(=S)SC(=S)N(C)C | inactive | 
11 | Clc1cc(Cl)c(-c2c(Cl)c(Cl)cc(Cl)c2Cl)cc1Cl |  | 7.14 µM (active)
12 | CN(c1nccc(=O)[nH]1)C1CCN(c2nc3ccccc3n2Cc2ccc(F)cc2)CC1 | inactive | 
13 | IC(I)I | inactive | 
14 | COc1ccc(OC)c(N=Nc2c(O)ccc3ccccc23)c1 |  | 0.0788 µM (active)
15 | COc1cc(Cl)c(OC)cc1N | inactive | 
16 | CSCCC=O | inactive | 
17 | COc1ccc(CCN2CCC(Nc3nc4ccccc4n3Cc3ccc(F)cc3)CC2)cc1 |  | 7.38 µM (active)
18 | CC(=O)c1c(C)c([N+](=O)[O-])c(C(C)(C)C)c([N+](=O)[O-])c1C | inactive | 
19 | CS(=O)(=O)c1ccc(C2=C(c3ccccc3)C(=O)OC2)cc1 | inactive | 

Row | Structure (SMILES) | outcome | AC50
20 | CC(=O)Nc1ccc(C(=O)CCl)cc1 |  | 29.6 µM (active)
21 | CCCCCCCCCCCCCCCC(=O)OC/C=C(C)/C=C/C=C(C)/C=C/C1=C(C)CCCC1(C)C | inactive | 
22 | Cc1cc(CCC(=O)OCCOCCOCCOC(=O)CCc2cc(C)c(O)c(C(C)(C)C)c2)cc(C(C)(C)C)c1O | inactive | 
23 | CCC(C)c1cc([N+](=O)[O-])cc([N+](=O)[O-])c1OC(=O)OC(C)C (stereo not drawn) |  | 35.8 µM (active)
24 | CC(=O)C1(C)CC2=C(CCCC2(C)C)CC1C (stereo not drawn) | inactive | 
25 | C1=CC2C3C=CC(C3)C2C1 (stereo not drawn) | inactive | 
26 | C=C(C)[C@H]1CC=C(C)C(=O)C1 | inactive | 
27 | CC(C)(C)CC(C)(C)c1ccc(OCCOCC[N+](C)(C)Cc2ccccc2)cc1 |  | 5 µM (active)
28 | c1ccc(Oc2ccccc2)cc1 | inactive | 
29 | C=C(C)C(=O)OCC(CC)(COC(=O)C(=C)C)COC(=O)C(=C)C | inactive | 
30 | CN(C)C(=O)Nc1ccc(Oc2ccc(Cl)cc2)cc1 | inactive | 
31 | CC1(C)C2=CCCC(C)(C)[C@]23CC[C@H]1C3 | inactive | 
32 | c1ccc(CCc2ccccc2)cc1 | inactive | 
33 | CCCCCC(C=O)=Cc1ccccc1 | inactive | 
34 | O=C1OC2(c3ccccc31)c1ccc(O)c(Br)c1Oc1c2ccc(O)c1Br | inactive | 
35 | Oc1c(Cl)cc(Cl)c(Cl)c1Cc1c(O)c(Cl)cc(Cl)c1Cl |  | 13 µM (active)
36 | C[C@@H]1CCN(C(=O)[C@H](CCCN=C(N)N)NS(=O)(=O)c2cccc3c2NC[C@H](C)C3)[C@@H](C(=O)O)C1 | inactive | 
37 | C=C(C)C(=O)OCCOCCOCCOC(=O)C(=C)C | inactive | 
38 | CCCCN(CCCC)C(=O)N(CCCC)CCCC | inactive | 
